# From PubChem BioAssay
# The full list was thinned out, with hits kept by preference.
# PKM2 inh = qHTS Assay for Inhibitors of Human Muscle isoform 2 Pyruvate Kinase; hit rate 0.058% among 260,000; AID 1634, 2009; purified PKM2, ATP generation, Kinase-Glo luminescence; Potency, µM (highest dose often 57.5 µM), for the others: top-dose activity change, negative = inhibition, most hits filed as inhibitors; Pyruvate kinase PKM (Homo sapiens), P14618; active = well fitted inhibition curve with a large enough effect; note: nearly all actives have a fitted effect of over 60% in size
# Target sequence (P14618 whole entry, looked up, canonical isoform): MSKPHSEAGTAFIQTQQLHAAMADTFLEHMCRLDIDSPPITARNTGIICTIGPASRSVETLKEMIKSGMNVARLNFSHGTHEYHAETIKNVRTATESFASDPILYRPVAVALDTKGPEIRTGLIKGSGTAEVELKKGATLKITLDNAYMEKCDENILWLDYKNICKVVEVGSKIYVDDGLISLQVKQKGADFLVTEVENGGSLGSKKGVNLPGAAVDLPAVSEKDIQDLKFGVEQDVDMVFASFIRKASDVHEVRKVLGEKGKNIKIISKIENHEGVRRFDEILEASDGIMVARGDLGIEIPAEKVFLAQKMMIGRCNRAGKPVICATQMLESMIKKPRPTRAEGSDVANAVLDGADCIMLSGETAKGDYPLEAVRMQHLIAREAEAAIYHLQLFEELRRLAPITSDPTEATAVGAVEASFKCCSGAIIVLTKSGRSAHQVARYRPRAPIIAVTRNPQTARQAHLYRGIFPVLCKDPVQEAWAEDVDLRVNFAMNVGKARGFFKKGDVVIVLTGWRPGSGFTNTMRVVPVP
#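 Coupled luciferase luminescence (Kinase-Glo) detects ATP generated from 0.1 mM ADP and 0.5 mM PEP in imidazole buffer pH 7.2 with KCl, MgCl2; 1 h at room temperature. Enzyme at intermediate activity; normalized to uninhibited and no-enzyme controls.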
# Starred values were filed as active, the others as inactive. Potency is the fitted concentration of half-maximal effect.
SMILES,PKM2 inh
Cc1ccc(CCC(=O)Nc2nccs2)o1,90%
COc1ccc(N2Cc3ccccc3C2=O)cc1,14µM*
Cc1ccc(-c2nc3ccccc3n2C)o1,13µM*
COc1ccc(N2C(=O)CC(Sc3nnc(-c4ccccc4F)n3C)C2=O)cc1 (configuration not stated),50%
CCOC(=O)C1(CCOc2ccccc2)CCN(C(=O)c2ccc(-n3cccn3)cc2)CC1,111%
O=C(CSc1nnc(SCc2ccccc2)s1)N/N=C/c1c[nH]c2ccccc12,34%
COc1ccc(C(=O)NCc2oc(-c3ccccc3)cc2C(=O)O)cc1,39%
Cc1ccc(/C=C2/SC(=S)N(c3ccc(S(=O)(=O)Nc4nccs4)cc3)C2=O)cc1,67%
COc1ccc(C(=O)Nc2c(C)cc(C)cc2C)cc1OC,-33%
Nc1ccc(N)c(C(=O)O)c1,34%
Cc1nc(SCc2ccccc2)c2ccsc2n1,69%
COc1cc(/C=N/NC(=O)c2cccs2)ccc1O,1%
O=C(Nc1ccc(S(=O)(=O)N2CCc3ccccc32)cc1)c1ccco1,71%
Oc1cc2c(cc1CN1CCc3ccccc3C1)OCO2,32%
Cc1ccc(C(=O)/C=C/C(=O)c2ccc(C)cc2)cc1,54%
COc1cc2c(cc1OC)CN(S(=O)(=O)c1cccs1)CC2,53%
O=C(C(=O)N1CCCc2ccccc21)c1c[nH]c2ccccc12,72%
COc1ccc(NC(=O)c2ccccn2)cc1,14µM*
Cc1ccc(Nc2c(-c3ccc(C)o3)nc3ncccn23)cc1,57%
COc1ccc(-n2c(=S)[nH]c3ncccc3c2=O)cc1,0%
O=C(C1CCC1)N1CCc2cc(S(=O)(=O)Nc3ccc4c(c3)OCO4)ccc21,92%
N#C/C(=C\c1cccs1)C(=O)c1ccccc1Cl,60%
CCn1c(SCC(=O)N/N=C/C=C/c2ccco2)nc2ccccc21,46%
Cc1cc(NC(=O)CSC2=NCCS2)no1,54%
O=C(COc1ccc(Cl)cc1Cl)NCC(=O)N/N=C/c1c[nH]c2ccccc12,47%
SMILES,PKM2 inh
Cc1ccc2nc(-c3ccccn3)[nH]c2c1,16µM*
O=C(CSc1ccccc1)N1CCN(S(=O)(=O)c2ccccc2F)CC1,119%
Nc1ncnc(SCc2c(F)cccc2Cl)n1,43%
Cc1cc(C)c(C#N)c(SCc2ccccc2F)n1,48%
CCOC(=O)c1cnc(SCC(=O)c2ccc3c(c2)OCCO3)nc1N,106%
CCn1c(-c2cc(-c3ccccc3)sc2N)n[nH]c1=S,2%
Cc1ccc(N2C(=O)CS(=O)C(c3ccccc3)C2=O)cc1C (configuration not stated),51%
COc1cccc(CNC(=S)NC2CCCC2)c1,33%
Cc1cc(C(=O)O)ccc1-c1ccc(/C=C2\NC(=O)N(Cc3ccccc3Cl)C2=O)o1,113%
Cc1cc2nc3c(=O)[nH]c(=O)[nH]c3nc2c([N+](=O)[O-])c1N,44%
COc1ccc(C(=O)Oc2c(CN3CCOCC3)cc(Cl)c3cccnc23)cc1,-6%
Cc1nc(N=Nc2ccc(O)cc2)n[nH]1,13µM*
CCOC(=O)c1c(N2C(=O)CC(Sc3ccccc3C(=O)O)C2=O)sc2c1CCCC2 (configuration not stated),61%
Cc1cc(NC(=O)c2ccco2)ccc1NC(=O)c1ccco1,14µM*
O=C(CCCc1nc2ccccc2s1)N1CCN(S(=O)(=O)c2cccs2)CC1,118%
Cc1ccc(-n2[nH]c(C)c(/C=N/n3c(C)nc4ccccc4c3=O)c2=O)cc1,13µM*
c1ccc2c(c1)Cc1cc3cc4c(cc3nc1-2)OCO4,8.9µM*
COc1cccc(Cn2nc(C(=O)O)c3ccccc3c2=O)c1,38%
Cc1ccc(-c2csc(Nc3ccc(S(N)(=O)=O)cc3)n2)o1,89%
O=C(O)c1ccc(N2C(=O)/C(=C/c3ccc(-c4ccc([N+](=O)[O-])cc4)o3)C=C2c2ccccc2)cc1,54%
CCCCn1c(N)c(Sc2ccc(Cl)cc2)c(=O)[nH]c1=O,30%
CC1CN=C2C(C(=O)Nc3ccccc3)=C(O)CC(c3ccccc3)N21 (configuration not stated),44%
N/C(=C\C(=O)c1cc(Cl)ccc1O)C(Cl)(Cl)Cl,51%
O=C1N/C(=C/c2ccco2)C(=O)N1Cc1ccccc1F,44%
Cn1c(SCC(=O)c2ccc(-c3ccccc3)cc2)nnc1-c1ccco1,31%
SMILES,PKM2 inh
CCOc1ccc(NC(c2ccccn2)c2oc(CO)cc(=O)c2O)cc1 (configuration not stated),41%
COc1ccc(N2CCN(C(=O)Cn3nnc(-c4cccs4)n3)CC2)cc1,38%
COc1ccccc1C(=O)Nc1ncc2c(n1)CC(c1ccco1)CC2=O (configuration not stated),46%
O=C1/C(=C/Nc2ccc3c(c2)OCO3)CCc2ccccc21,25µM*
COc1cccc(/C=N/Nc2nccnc2Cl)c1O,14µM*
NC(=O)/C=C\C(=O)Nc1cccc(C(F)(F)F)c1,36%
Cn1nccc1C(=O)N1CCN(c2ncccn2)CC1,17%
COc1ccc2nc(/N=C/c3c(C)[nH]n(-c4ccc(C)cc4)c3=O)sc2c1,14µM*
CCC(C)c1ccc(NC(=O)c2[nH]c(C)c(C(C)=O)c2C)cc1 (configuration not stated),34%
COc1ccc(-c2ccc(SC)nn2)cc1,10µM*
O=C1CC(c2ccc(OCCCCCOc3ccc(C4CC(=O)NC4=O)cc3)cc2)C(=O)N1 (configuration not stated),120%
Cc1ccc(-c2nc(-c3ccccn3)no2)cc1,10µM*
Cc1nc2ccc(C(=O)NCc3ccc4c(c3)OCO4)cc2s1,36%
CCCCn1c(SCC(=O)Nc2cc(C)on2)nc2c1c(=O)n(C)c(=O)n2C,65%
C#CCn1c(=NC(=O)CN2C(=O)CCC2=O)sc2cc(S(N)(=O)=O)ccc21,38%
O=C(Nc1cccc(C(=O)O)c1)/C(=C\c1ccco1)NC(=O)c1ccc(Br)o1,48%
c1ccc2nc(-c3nc4ccccc4o3)ccc2c1,18µM*
COc1cccc(CNc2ccc(F)c([N+](=O)[O-])c2)c1O,43%
Cc1c(O)c(O)cc2c1oc1c3ccccc3oc(=O)c21,38%
O=C(Nc1cccc(O)c1)c1cccc(S(=O)(=O)Nc2cccc(O)c2)c1,42%
c1csc(CSc2nnc3sc4ccccc4n23)c1,66%
O=C(NCc1cccs1)c1cc2ccccc2o1,0%
COc1ccc(NC(=O)c2cc(-c3ccc(C)o3)nc3ccccc23)cc1OC,39%
O=C(Nc1ccc(F)cc1)N1CCCN(c2nccc(C(F)(F)F)n2)CC1,44%
Cc1c(C(=O)OCc2ccccc2)nnn1-c1nonc1N,36%
COc1ccc(S(=O)(=O)/N=C2/C=CC(=O)C(C)=C2C)cc1,39%
COc1cccc(CSc2nc3ccncc3[nH]2)c1,14µM*
CC(=O)c1cccc(NC2c3ncccc3C(=O)N2Cc2ccco2)c1 (configuration not stated),32%
CCOc1ccc2nc(/N=C/c3c(C)[nH]n(-c4ccc(C)cc4)c3=O)sc2c1,13µM*
Cc1cccc(/C(N)=N/OC(=O)c2cccs2)c1,13µM*
